Test results as given in PubChem BioAssay AID1987 (The Scripps Research Institute Molecular Screening Center, 2009).
Values joined by “and” are separate entries in the source; they are usually repeats but may differ in a detail not shown here. Equal values may be shown once. The campaign covered roughly 320,000 compounds. About 560 (0.17%) were called active.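 The calls were made as follows: active = inhibition above the campaign's mean inhibition across all tested compounds plus 3 SD (cut at about 9.5% in these data); inactive = the rest.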 The sample as a whole holds a higher share of actives than the screen did.

Each molecule was assayed against Serine/threonine-protein phosphatase 5 (Homo sapiens) (UniProt P53041) (assay: inhibition of human PP5 catalytic activity – biochemical, fluorescence, primary screen (AID 1987;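 also: 0% = DMSO only and 100% = 100 µM cantharidin control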)). Conditions: purified PP5c, OMFP substrate fluorescence; at 6.7 µM; stronger effect = higher value.
Chain of Serine/threonine-protein phosphatase 5 (Homo sapiens) (P53041 whole entry, looked up): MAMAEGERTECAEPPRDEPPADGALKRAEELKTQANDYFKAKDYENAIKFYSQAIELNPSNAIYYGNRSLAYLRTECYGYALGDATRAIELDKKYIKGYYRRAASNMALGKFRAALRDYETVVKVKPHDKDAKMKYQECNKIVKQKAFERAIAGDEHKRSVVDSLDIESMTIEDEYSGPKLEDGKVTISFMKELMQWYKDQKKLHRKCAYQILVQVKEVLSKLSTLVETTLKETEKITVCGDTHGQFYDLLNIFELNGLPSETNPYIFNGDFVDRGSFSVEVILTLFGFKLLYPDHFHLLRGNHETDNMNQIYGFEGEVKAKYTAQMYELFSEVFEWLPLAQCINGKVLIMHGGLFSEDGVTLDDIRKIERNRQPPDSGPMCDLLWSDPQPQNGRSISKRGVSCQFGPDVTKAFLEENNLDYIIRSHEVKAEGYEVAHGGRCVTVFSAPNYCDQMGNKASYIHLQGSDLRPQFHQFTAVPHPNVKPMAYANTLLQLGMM
For `Cn1ccnc1SCC(=O)Nc1ccc2c(c1)OCCO2`, the inhibition was 2.87% (inactive). In the case of `CCNc1nc(NC(C)C)nc(N2CC(=O)N(CC(=O)OCC)C2=N)n1`, the inhibition is reported as -0.1% (inactive). With `O=C1C(C=NCC2CCCO2)=C(O)c2ccccc21` (centres undefined) the inhibition was 2.92% (inactive). `Cc1nnc(SCc2nc3ccccc3nc2C)s1` was tested, and the inhibition was 12.1% (active). For `Cc1ccc(-n2nc(-c3ccco3)cc2C(=O)NCc2cccnc2)cc1`, the inhibition was 2.97% (inactive). With `O=C(NCCCN1CCCCCC1)C1CC(=O)N(C2CCCC2)C1` (centres undefined) the inhibition was 0.05% (inactive). `Cc1c(CCC(=O)N[C@@H](CC(C)C)C(=O)O)c(=O)oc2c(C)c3oc4c(c3cc12)CCCC4` was tested, and the inhibition was -1.14% (inactive). `O=C(COc1ccccc1)Nc1ccc(F)cc1` was tested, and the inhibition was 0.71% (inactive). `COc1cccc(CNC(=O)CCC2CCCN(C(=O)c3cc(C)[nH]n3)C2)c1` (centres undefined) was tested, and the inhibition was -3.1% (inactive). For `COc1ccc(OC)c(C(=O)c2coc3ccc(OC)cc23)c1`, the inhibition was 3.44% (inactive). For `COc1ccc2c(c1)C(=O)Nc1cc(Cl)ccc1N2`, the inhibition was -0.62% (inactive). For `CCOC(=O)c1c(NC(=O)C2CCN(S(=O)(=O)c3ccc(Cl)cc3)CC2)sc2c1CCCC2`, the inhibition was 0.34% (inactive). In the case of `CC1CCCCC1NC(=O)C1CCCN1S(=O)(=O)c1cccc2nsnc12` (centres undefined), the inhibition is reported as -5.55% (inactive). `CC1CC(C)(C)n2c(O)c(N=NC(N)=S)c3cccc1c32` (centres undefined) was tested, and the inhibition was 3.55% (inactive). `Cc1nnc(SCc2cc(=O)[nH]c(N3CCN(Cc4ccccc4)CC3)n2)s1` was tested, and the inhibition was 1.51% (inactive). With `COCCN1C=C2C(=O)C(C)(OC(=O)C3CCCC3)C(=O)C=C2C=C1c1ccsc1` (centres undefined) the inhibition was 11.1% (active). With `Cc1ccc(Cn2c(C)c3cnn(CC(=O)NCc4ccccn4)c(=O)c3c2C)cc1` the inhibition was -1.29% (inactive). With `O=c1[nH]c(-c2ccccc2)c(-c2ccccc2)[nH]1` the inhibition was 0.4% (inactive). `Cn1c(N)c(C(=O)COC(=O)COc2ccc(Cl)cc2)c(=O)n(C)c1=O` was tested, and the inhibition was 1% (inactive). For `CC(=O)NCc1ccc(S(=O)(=O)NC2CCN(Cc3ccccc3)CC2)cc1`, the inhibition was 2.13% (inactive). In the case of `COc1ccc(NC(=O)C2C3CCC(O3)C2C(=O)O)cc1OC` (centres undefined), the inhibition is reported as 76.2% (active). With `CSCc1ccc(C(=O)Nc2cc(C)cc(C)c2)cc1` the inhibition was -1.23% (inactive). In the case of `COc1ccc(-n2nnnc2SCc2nc(N)nc(N3CCOCC3)n2)cc1`, the inhibition is reported as 0.58% (inactive). For `Cc1cc(Cl)ccc1OCCCC(=O)NCc1ccccn1`, the inhibition was 1.77% (inactive). For `CC(C)(C)S(=O)(=O)c1ccccc1-c1noc(-c2ccccc2)c1C(N)=O`, the inhibition was -0.76% (inactive). For `O=C(CSc1n[nH]c(=O)n1-c1ccccc1)Nc1ccccc1C(F)(F)F`, the inhibition was 1.79% (inactive). For `CC(C(=O)c1ccc(-c2ccccc2)cc1)[n+]1cccc(Br)c1` (centres undefined), the inhibition was 0.21% (inactive). In the case of `O=C(NCCCN1CCOCC1)c1ccc2c(c1)N(Cc1cccc(F)c1)C(=O)c1ccccc1S2`, the inhibition is reported as -0.03% (inactive). For `O=[N+]([O-])c1cc([N+](=O)[O-])c2cccnc2c1O`, the inhibition was 2% (inactive). `N#C/C=C\Oc1ccc(Cl)cc1N` was tested, and the inhibition was -0.64% (inactive). In the case of `Cn1c(Cc2cccc3ccccc23)nnc1SCC(=O)N1CCN(c2cccc(Cl)c2)CC1`, the inhibition is reported as 3.02% (inactive). For `CCN(CC)C(=O)CSc1nnc(CNc2ccc(F)cc2)n1Cc1ccco1`, the inhibition was 3.87% (inactive). For `Nc1nnc(SCC(=O)NCC(=O)Nc2ccc(F)c(F)c2F)s1`, the inhibition was -0.64% (inactive). `COc1cccc(NC(=O)Nc2nnc(N3CCCCC3C)s2)c1` (centres undefined) was tested, and the inhibition was 3.58% (inactive). `CCn1nnc(NC(=O)c2cc(Cl)c(OC)c(Cl)c2)n1` was tested, and the inhibition was 0.92% (inactive). With `COc1ccc(NC(=O)CSc2nncc(=O)n2N)cc1OC` the inhibition was 2.92% (inactive). In the case of `CC(C)Oc1ccc(C(CC(=O)N2CCOCC2)C(C)C)cc1` (centres undefined), the inhibition is reported as 0.66% (inactive). For `CCn1ccnc1CNC(=O)CC1C(=O)NCCN1CCCc1ccccc1` (centres undefined), the inhibition was 0.82% (inactive). With `CC(C)(C)NC(=O)c1cccc(NC(=O)Cc2ccc(Br)cc2)c1` the inhibition was 3.17% (inactive). For `CCN(CC(=O)NC1CCS(=O)(=O)C1)c1nc(-c2cccnc2)nc2ccccc12` (centres undefined), the inhibition was -1.12% (inactive). For `c1ccc(C[C@H]2CNCCN2CCC23CC4CC(CC(C4)C2)C3)cc1`, the inhibition was 1.23% (inactive). For `CCC(=C/c1sc2ccc3ccccc3c2[n+]1C)/C=C1\Sc2ccc3ccccc3c2N1C`, the inhibition was 13% (active). `COc1ccc(NC(=O)CNC(=O)Cc2ccccc2)cc1OC` was tested, and the inhibition was -2.46% (inactive). For `COc1cc(C(=O)Nn2c(O)c(C3=c4ccccc4=NC3=O)sc2=S)ccc1O`, the inhibition was -1.88% (inactive). With `O=C(Nc1ccccc1F)C1C2C=CC3(O2)C1C(=O)N(c1cccnc1)C3C(=O)NC1CCCCC1` (centres undefined) the inhibition was 2.73% (inactive). With `CC(=O)N1CCOc2ccc(S(=O)(=O)N3CCC(C(=O)Nc4ccccc4F)CC3)cc21` the inhibition was -2.25% (inactive). For `COc1cc(C(F)(F)F)c(C(=O)N(C)c2ccc(Cl)cc2)cn1`, the inhibition was 11.3% (active). `CN(C)c1nc(N)nc(CSc2nnnn2-c2cccc3ccccc23)n1` was tested, and the inhibition was 11.6% (active). With `O=S1(=O)N=C(N(CCO)/N=C/c2ccccc2F)c2ccccc21` the inhibition was -2.75% (inactive). In the case of `Cn1cnnc1Sc1ccc(S(C)(=O)=O)cc1[N+](=O)[O-]`, the inhibition is reported as -0.46% (inactive). `Nc1nc(SCC(=O)NN(c2ccccc2)c2ccccc2)n[nH]1` was tested, and the inhibition was -0.37% (inactive). With `COC(=O)c1ccccc1NC(=O)CSc1n[nH]c(-c2ccncc2)n1` the inhibition was 2.98% (inactive). With `CCc1c(O)nc(SCC(=O)Nc2ccccc2)n(C(C)CC)c1=O` (centres undefined) the inhibition was 4.45% (inactive). With `CC(C)(C)C(=O)Nc1c(Br)c(C2CC2)nn1-c1ccccc1` the inhibition was 0.27% (inactive). With `Cc1cccc(NC(=O)c2cccc(C(=O)Nc3cccc(C)c3C)n2)c1C` the inhibition was -0.92% (inactive). `Cc1ccc(C2=NN(C(=O)COc3ncnc4ccccc34)C(c3ccco3)C2)cc1` (centres undefined) was tested, and the inhibition was -1.05% (inactive). In the case of `O=[N+]([O-])c1cccc2ncccc12`, the inhibition is reported as 10.4% (active). In the case of `CC(C)CCn1cnc2c1c(=O)n(CC(=O)NC(N)=O)c(=O)n2Cc1ccccc1`, the inhibition is reported as 1.52% (inactive). For `CC(C)(C)C(=O)NNC(=O)c1ccc(Oc2cc(Cl)cc(Cl)c2)o1`, the inhibition was -2.8% (inactive). In the case of `CC(C)c1ccc(/C=C/C(=O)NCCCN2CCOCC2)cc1`, the inhibition is reported as 0.61% (inactive). `Cc1nnc(SCC(=O)Nc2ncc3c(n2)CC(C)(C)CC3=O)s1` was tested, and the inhibition was 2.93% (inactive). In the case of `COCCOC1CCN(C(=O)c2ccc(OC)c(OC3CCN(C(C)C)CC3)c2)CC1`, the inhibition is reported as 0.82% (inactive). In the case of `O=C1[C@H]2[C@@H](c3ccc(F)cc3)N3C(=O)N(c4ccc(C(F)(F)F)cc4)C(=O)[C@@]3(Cc3ccccc3)[C@H]2C(=O)N1C1CCCCC1`, the inhibition is reported as 5.23% (inactive). For `CCOC(=O)c1sc(N(Cc2ccccc2)C(=O)CN2C(=O)CN(C)C2=O)nc1C`, the inhibition was -1.26% (inactive). In the case of `Cc1sc(NC(=O)C2C3CCC(O3)C2C(=O)O)c(C(=O)OC(C)C)c1-c1ccc(Cl)cc1` (centres undefined), the inhibition is reported as 15.1% (active). In the case of `COc1ccc(/C=C2\SC(=S)N(CCCC(=O)NC3CCCC3)C2=O)cc1OC`, the inhibition is reported as -4.92% (inactive). In the case of `Cc1ccc(NC2=NC(c3ccccc3)n3c(nc(C)cc3=O)N2)cc1` (centres undefined), the inhibition is reported as 0.48% (inactive). For `C=CCOc1ccc(/C=C/C(=O)OCC(=O)NCC2CCCO2)cc1` (centres undefined), the inhibition was -0.48% (inactive). With `COc1ccc(N(CC(=O)NC2CCCC2)C(=O)CS(=O)CC(=O)Nc2ccc3c(c2)OCO3)cc1` (centres undefined) the inhibition was 0.8% (inactive). For `COc1ccc(S(=O)(=O)N2CCOCC2)cc1NC(=O)CC1CC2CCC1C2` (centres undefined), the inhibition was -2.65% (inactive). For `CC(NC(=O)c1cc2cc(Cl)ccc2oc1=N)c1ccccc1` (centres undefined), the inhibition was 2.37% (inactive). For `N#Cc1c(-c2ccccc2)cc(-c2ccccc2)nc1SCC(=O)O`, the inhibition was -0.23% (inactive). For `CN1CC(=O)N=C1N`, the inhibition was 2.26% (inactive) and -0.51% (inactive). `CCC(C)Sc1nc(C)nc2c1c(=O)n(C)c(=O)n2C` (centres undefined) was tested, and the inhibition was 2.18% (inactive).
